Test results published in the supplement of paper PMC11732987, “Enantioselective OTUD7B fragment discovery through chemoproteomics screening and high-throughput optimisation” (Communications Chemistry, 2025).

Experiments:
Assay in all cases: log2 ratio of Biotin-Ahx-Ub-VS probe labelling (fragment/DMSO); higher = less target engagement (more negative = stronger competition), active = hit call of the paper (q ≤ 0.05, log2 ratio ≤ -1)
Conditions in all cases: compound concentration: 200 uM; treatment time: 3 h
OTUD6B = target: T1, OTUD6B (UniProt Q8N6M0)
T1 sequence (whole entry): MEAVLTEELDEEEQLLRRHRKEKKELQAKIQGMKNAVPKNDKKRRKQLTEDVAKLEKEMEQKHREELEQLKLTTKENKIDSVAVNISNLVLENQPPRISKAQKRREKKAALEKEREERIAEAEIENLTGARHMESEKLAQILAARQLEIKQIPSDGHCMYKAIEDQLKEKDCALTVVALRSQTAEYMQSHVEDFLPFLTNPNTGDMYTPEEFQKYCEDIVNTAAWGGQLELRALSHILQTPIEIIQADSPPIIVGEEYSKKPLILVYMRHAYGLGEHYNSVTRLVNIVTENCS
In short: (§1)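 Fragment (200 µM) or vehicle was incubated for 3 h with triplicate HEK293T lysate samples of 495 µg, which were then treated with Biotin-Ahx-Ub-VS at 0.5 µM final for 1 h. Labelled DUBs were enriched on NeutrAvidin, digested with LysC and trypsin, and analysed by diaPASEF LC-MS/MS. Values are average log2 fragment/vehicle ratios from an unpaired t-test on global-median-normalised Spectronaut label-free quantities, using proteins with ≥2 unique peptides.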

OTUD7B = target: T2, OTUD7B (UniProt Q6GQQ9)
T2 sequence (whole entry): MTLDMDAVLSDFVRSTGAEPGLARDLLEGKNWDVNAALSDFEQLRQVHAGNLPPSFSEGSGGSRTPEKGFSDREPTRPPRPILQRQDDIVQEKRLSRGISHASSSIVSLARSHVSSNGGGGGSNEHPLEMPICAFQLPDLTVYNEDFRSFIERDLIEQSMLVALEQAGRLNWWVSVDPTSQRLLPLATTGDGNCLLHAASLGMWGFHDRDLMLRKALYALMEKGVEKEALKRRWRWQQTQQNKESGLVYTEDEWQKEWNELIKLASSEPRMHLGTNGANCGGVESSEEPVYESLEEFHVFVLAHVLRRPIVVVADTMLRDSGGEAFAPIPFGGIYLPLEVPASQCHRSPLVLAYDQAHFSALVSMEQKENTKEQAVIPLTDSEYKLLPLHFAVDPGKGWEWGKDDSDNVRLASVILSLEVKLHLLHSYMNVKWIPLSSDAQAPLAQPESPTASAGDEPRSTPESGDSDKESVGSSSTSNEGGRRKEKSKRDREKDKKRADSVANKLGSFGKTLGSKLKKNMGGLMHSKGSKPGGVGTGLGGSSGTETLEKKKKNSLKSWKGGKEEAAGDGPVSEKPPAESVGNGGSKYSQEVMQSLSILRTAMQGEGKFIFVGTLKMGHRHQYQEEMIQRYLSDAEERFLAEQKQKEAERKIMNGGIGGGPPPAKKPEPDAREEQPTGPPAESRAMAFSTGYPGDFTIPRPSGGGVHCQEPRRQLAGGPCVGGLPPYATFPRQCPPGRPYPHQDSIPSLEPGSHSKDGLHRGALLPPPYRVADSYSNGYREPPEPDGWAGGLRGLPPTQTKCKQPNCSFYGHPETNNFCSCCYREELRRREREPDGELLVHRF
In short: as §1

PRPF8 = PRPF8 (UniProt Q6P2Q9)
In short: as §1

PSMD7 = target: T3, PSMD7 (UniProt P51665)
T3 sequence (whole entry): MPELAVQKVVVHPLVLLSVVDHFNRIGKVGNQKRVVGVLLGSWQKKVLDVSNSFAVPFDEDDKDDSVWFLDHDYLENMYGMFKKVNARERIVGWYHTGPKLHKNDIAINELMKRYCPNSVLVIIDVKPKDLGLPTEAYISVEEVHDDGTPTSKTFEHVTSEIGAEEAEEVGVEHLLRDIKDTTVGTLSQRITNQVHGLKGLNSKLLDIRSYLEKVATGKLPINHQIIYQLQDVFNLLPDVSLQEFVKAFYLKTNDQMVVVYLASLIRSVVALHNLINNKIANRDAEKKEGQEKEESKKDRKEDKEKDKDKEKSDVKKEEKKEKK
In short: as §1

UCHL1 = UCHL1 (UniProt P09936)
In short: as §1

UCHL3 = target: T4, UCHL3 (UniProt P15374)
T4 sequence (whole entry): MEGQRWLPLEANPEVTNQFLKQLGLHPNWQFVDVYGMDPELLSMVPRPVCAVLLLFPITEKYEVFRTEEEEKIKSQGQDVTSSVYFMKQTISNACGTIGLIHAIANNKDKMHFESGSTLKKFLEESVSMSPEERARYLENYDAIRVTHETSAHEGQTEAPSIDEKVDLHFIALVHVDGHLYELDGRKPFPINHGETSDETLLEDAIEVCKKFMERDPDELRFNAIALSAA
In short: as §1

UCHL5 = target: T5, UCHL5 (UniProt Q9Y5K5)
T5 sequence (whole entry): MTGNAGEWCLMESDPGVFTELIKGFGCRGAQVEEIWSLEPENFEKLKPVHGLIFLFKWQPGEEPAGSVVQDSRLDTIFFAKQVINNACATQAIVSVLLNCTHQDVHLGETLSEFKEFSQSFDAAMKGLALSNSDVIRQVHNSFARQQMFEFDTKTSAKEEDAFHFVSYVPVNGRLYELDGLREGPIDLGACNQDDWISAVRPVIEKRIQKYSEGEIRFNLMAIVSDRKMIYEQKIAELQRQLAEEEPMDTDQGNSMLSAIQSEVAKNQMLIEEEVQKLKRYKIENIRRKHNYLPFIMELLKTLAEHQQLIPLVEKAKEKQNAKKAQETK
In short: as §1

USP10 = USP10 (UniProt Q14694)
In short: as §1

USP15 = target: T6, USP15 (UniProt Q9Y4E8)
T6 sequence (whole entry): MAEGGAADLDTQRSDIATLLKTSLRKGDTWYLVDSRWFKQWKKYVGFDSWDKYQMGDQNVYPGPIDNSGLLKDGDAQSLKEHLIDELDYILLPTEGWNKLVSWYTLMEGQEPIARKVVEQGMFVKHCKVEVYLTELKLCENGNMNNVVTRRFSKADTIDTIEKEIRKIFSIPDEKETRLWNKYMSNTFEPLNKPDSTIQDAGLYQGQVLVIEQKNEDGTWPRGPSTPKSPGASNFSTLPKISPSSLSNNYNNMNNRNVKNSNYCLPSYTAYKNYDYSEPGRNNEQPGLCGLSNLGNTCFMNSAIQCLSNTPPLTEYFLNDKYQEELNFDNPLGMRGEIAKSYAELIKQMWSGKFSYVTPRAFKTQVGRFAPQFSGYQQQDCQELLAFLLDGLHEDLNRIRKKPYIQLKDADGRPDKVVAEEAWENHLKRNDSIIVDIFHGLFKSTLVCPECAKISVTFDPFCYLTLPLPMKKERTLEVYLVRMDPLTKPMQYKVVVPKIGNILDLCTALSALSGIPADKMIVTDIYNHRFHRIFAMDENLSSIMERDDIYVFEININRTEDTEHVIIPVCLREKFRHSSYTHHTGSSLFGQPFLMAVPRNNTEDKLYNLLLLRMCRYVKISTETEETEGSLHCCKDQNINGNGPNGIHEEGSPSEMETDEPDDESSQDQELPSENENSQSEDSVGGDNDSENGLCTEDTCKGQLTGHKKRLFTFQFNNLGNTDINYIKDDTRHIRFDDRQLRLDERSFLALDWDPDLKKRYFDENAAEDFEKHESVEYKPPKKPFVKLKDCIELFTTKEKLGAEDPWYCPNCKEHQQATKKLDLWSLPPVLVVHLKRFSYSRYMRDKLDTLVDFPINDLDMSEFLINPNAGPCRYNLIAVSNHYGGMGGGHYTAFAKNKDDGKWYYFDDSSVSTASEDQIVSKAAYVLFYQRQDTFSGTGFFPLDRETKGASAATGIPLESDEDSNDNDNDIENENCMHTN
In short: as §1

USP16 = USP16 (UniProt Q9Y5T5)
In short: as §1

Measured: log2 ratio of Biotin-Ahx-Ub-VS probe labelling

Sequence of USP16 (Q9Y5T5 whole entry, looked up): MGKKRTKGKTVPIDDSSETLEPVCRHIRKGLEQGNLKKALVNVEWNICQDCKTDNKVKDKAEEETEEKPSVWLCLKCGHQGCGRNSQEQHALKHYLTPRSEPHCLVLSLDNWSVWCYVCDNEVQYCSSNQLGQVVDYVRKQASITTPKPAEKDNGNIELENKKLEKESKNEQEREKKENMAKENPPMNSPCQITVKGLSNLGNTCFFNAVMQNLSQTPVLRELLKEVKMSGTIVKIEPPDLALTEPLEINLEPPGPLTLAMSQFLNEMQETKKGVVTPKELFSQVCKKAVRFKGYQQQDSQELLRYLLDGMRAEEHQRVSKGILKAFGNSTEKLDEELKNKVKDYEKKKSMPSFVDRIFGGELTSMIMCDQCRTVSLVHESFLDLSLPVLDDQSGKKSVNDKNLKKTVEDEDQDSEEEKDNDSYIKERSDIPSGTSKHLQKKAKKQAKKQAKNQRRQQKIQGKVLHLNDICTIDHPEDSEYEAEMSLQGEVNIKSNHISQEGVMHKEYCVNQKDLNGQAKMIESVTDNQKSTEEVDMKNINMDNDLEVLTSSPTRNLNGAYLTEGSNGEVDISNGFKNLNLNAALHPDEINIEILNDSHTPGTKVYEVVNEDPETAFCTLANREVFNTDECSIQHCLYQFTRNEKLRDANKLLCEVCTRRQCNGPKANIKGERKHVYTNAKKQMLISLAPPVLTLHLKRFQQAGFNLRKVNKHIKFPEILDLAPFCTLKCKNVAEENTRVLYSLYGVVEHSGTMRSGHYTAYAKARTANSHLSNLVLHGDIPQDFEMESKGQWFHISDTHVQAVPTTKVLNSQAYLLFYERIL
Sequence of UCHL1 (P09936 whole entry, looked up): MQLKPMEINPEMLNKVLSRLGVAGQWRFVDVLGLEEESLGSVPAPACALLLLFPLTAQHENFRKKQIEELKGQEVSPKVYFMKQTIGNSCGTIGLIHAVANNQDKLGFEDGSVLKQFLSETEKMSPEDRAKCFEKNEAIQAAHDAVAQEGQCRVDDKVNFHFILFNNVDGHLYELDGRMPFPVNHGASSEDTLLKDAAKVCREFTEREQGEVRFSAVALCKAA
Sequence of USP10 (Q14694 whole entry): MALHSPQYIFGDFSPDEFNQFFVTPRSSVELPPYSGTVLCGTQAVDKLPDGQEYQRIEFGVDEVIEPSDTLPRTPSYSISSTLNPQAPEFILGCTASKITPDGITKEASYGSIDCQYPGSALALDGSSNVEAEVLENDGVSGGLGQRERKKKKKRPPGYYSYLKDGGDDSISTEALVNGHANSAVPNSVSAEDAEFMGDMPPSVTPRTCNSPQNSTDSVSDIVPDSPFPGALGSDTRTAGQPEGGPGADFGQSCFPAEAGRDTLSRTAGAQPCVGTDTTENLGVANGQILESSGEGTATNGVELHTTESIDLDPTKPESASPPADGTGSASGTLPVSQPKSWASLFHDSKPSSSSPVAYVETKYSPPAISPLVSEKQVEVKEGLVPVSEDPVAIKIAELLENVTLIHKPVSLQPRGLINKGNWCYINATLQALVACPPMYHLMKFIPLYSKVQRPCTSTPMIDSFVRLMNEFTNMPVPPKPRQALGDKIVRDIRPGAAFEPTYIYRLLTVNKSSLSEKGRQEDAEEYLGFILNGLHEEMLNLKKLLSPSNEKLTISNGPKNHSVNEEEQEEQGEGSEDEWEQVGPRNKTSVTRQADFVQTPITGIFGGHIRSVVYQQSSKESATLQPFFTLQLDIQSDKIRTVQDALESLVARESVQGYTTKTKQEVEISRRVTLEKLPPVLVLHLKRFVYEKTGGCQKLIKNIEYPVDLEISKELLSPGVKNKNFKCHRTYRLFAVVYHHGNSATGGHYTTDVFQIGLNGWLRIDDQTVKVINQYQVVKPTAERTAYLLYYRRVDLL

Cc1ccc(CC(CO)CNC(=O)CCl)cc1 (stereo not given)
active: OTUD7B -1.12 | UCHL1 -1.92
inactive: OTUD6B -0.264 | PRPF8 -0.059 | PSMD7 -0.169 | UCHL3 -0.121 | UCHL5 -0.474 | USP10 -0.0682 | USP15 -0.199 | USP16 0.217
